Assay results reported in PubChem BioAssay (Tox21).
Values joined by “and” are separate entries in the source; they are usually repeats but may differ in a detail not shown here. Identical values can stand only once. Active and inactive are the calls of the source. Unless noted, calls follow the shape of the dose curve; as a rule, active = well fitted curve in the direction sought with a large enough effect in the repeat runs; inconclusive = weak or mixed curves; inactive = no such curve, though single readings can be large; an effect the other way counts as inactive or inconclusive.

How the values were obtained:
[1] = qHTS assay to identify small molecule antagonists of the thyroid receptor (TR) signaling pathway - cell viability counter screen (AID 743064); also: nearly all actives have a fitted effect of over 50% in size; also: potency is read from the fitted curve at half-maximal effect
Summary of the method: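 Counter screen for cytotoxicity: compound plus T3 (1 nM final) on GH3.TRE-Luc cells, 23.5 h at 37 °C, then fluorescence viability readout with CellTiter-Fluor.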

[2] = tested on: thyroid hormone receptor (rat, GH3 cells); experiment: qHTS assay to identify small molecule agonists of the thyroid receptor (TR) signaling pathway (AID 743066; calls by dose curve; also: potency is read from the fitted curve at half-maximal effect)
[3] = target: Estrogen receptor (Homo sapiens) (UniProt P03372); experiment: qHTS assay to identify small molecule antagonists of the estrogen receptor alpha (ER-alpha) signaling pathway (AID 743069; active = well fitted curve in the direction sought with a large enough effect in the signal ratio in the repeat runs, not every such curve was filed as active; inconclusive = weak or mixed curves, or effect the other way; inactive = no such curve, though single readings can be large or run the other way; the % refers to the signal ratio)
Summary of the method: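 Compound effects are measured against 17beta-estradiol stimulation in HEK293 cells with a UAS-controlled beta-lactamase reporter for ER-alpha. Exposure lasts 18 hr at 37C; LiveBLAzer B/G FRET substrate follows for 2 hr at room temperature.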

[4] = qHTS assay to identify small molecule antagonists of the estrogen receptor alpha (ER-alpha) signaling pathway - cell viability counter screen (AID 743074; calls by dose curve;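 also: HEK293 cells carrying ER-alpha-UAS-bla reporter stimulated with 17beta-estradiol; nearly all actives have a fitted effect of over 45% in size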)
[5] = target: Estrogen receptor (Homo sapiens) (UniProt P03372); experiment: qHTS assay to identify small molecule agonists of the estrogen receptor alpha (ER-alpha) signaling pathway (AID 743075; calls by dose curve; also: potency is read from the fitted curve at half-maximal effect)
[6] = target: Estrogen receptor (Homo sapiens) (UniProt P03372); experiment: qHTS assay to identify small molecule agonists of the estrogen receptor alpha (ER-alpha) signaling pathway using the BG1 cell line (AID 743079); settings: BG1Luc4E2 cells, ERE-luciferase agonist, 22 h; also: nearly all actives have a fitted effect of over 20% in size; also: potency is read from the fitted curve at half-maximal effect
[7] = qHTS assay to identify small molecule antagonists of the estrogen receptor alpha (ER-alpha) signaling pathway using the BG1 cell line (AID 743080; calls by dose curve;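 also: BG1 cells stimulated with 17beta-estradiol alongside compound; nearly all actives have a fitted effect of over 25% in size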)
Summary of the method: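 BG1-Luc-4E2 cells (endogenous full-length ER-alpha, stable 4×ERE-luciferase) were starved 5 days in phenol-red-free medium with 10% charcoal-stripped FBS, plated 24 h, then given compound plus 17beta-estradiol for 21.5 h at 37 C; ONE-Glo luminescence read after 30 min.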

[8] = qHTS assay to identify small molecule antagonists of the estrogen receptor alpha (ER-alpha) signaling pathway using the BG1 cell line - cell viability counter screen (AID 743081);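 also: compound given together with 17beta-estradiol as the ER stimulus; nearly all actives have a fitted effect of over 45% in size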; also: potency is read from the fitted curve at half-maximal effect
[9] = target: Aromatase (Homo sapiens) (UniProt P11511); experiment: qHTS assay to identify aromatase inhibitors (AID 743083); also: nearly all actives have a fitted effect of over 55% in size
% is scaled to controls: 0 for no effect and ±100 for the full control effect.

Aromatase (Homo sapiens), sequence (P11511 whole entry, looked up): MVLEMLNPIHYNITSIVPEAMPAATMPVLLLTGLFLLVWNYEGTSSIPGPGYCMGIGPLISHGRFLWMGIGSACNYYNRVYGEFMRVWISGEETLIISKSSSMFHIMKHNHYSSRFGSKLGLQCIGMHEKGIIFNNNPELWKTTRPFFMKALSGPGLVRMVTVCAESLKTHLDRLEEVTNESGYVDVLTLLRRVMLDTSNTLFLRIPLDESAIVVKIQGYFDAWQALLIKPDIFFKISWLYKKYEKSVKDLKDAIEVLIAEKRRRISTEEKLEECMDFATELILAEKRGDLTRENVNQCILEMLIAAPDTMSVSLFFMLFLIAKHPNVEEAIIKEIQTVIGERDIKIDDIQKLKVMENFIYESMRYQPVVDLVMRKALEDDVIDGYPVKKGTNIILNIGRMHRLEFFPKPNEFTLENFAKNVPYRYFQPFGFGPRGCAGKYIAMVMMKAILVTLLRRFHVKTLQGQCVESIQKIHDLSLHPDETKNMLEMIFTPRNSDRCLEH
Estrogen receptor (Homo sapiens), sequence (P03372 whole entry, looked up): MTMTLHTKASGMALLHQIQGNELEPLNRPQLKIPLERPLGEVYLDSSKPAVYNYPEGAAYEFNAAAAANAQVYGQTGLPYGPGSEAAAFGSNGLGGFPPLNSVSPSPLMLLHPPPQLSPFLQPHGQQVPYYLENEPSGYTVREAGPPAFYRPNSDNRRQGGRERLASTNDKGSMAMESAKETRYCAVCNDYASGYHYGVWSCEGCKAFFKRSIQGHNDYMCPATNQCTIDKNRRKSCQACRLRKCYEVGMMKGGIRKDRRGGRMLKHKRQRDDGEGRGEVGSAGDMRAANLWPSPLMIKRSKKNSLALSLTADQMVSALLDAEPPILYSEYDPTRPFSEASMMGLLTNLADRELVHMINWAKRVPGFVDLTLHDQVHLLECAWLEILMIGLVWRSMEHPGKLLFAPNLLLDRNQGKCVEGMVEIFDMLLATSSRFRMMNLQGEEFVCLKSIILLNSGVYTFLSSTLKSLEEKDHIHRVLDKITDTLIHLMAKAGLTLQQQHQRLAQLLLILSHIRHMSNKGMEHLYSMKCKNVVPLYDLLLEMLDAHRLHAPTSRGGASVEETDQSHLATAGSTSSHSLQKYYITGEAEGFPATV

CCN[C@@H](C)Cc1cccc(C(F)(F)F)c1
inactive: Potency [1] | Potency [2] | Potency [3] | Potency [4] | Potency [5] | activation ([6]; at 70.3 µM (top of the series)) -18% | Potency [7] | Potency [8] | Potency [9]

CN(CCO)CCO
inactive: Potency [1] | Potency [2] | Potency [3] | Potency [4] | Potency [5] | activation ([6]; at 95 µM (top of the series)) -2.37% | Potency [7] | Potency [8] | Potency [9]

Cc1ccc(-c2nc3ccc(C)cn3c2CC(=O)N(C)C)cc1
inactive: Potency [1] | Potency [2] | Potency [4] | Potency [5] | activation ([6]; at 70.3 µM (top of the series)) 15.6% | Potency [7] | Potency [8] | Potency [9]

CNC(=O)NC(O)C(Cl)(Cl)Cl (centres undefined)
inactive: Potency [1] | Potency [2] | Potency [3] | Potency [4] | Potency [5] | activation ([6]; at 70.3 µM (top of the series)) 2.72% | Potency [7] | Potency [8] | Potency [9]

Cl/C=C/CCl
inactive: Potency [1] | Potency [2] | Potency [4] | Potency [8] | Potency [9]

Cn1c(N)nc2c3cccnc3ccc21
active: Potency [1] 26 µM
inactive: Potency [2] | Potency [3] | Potency [4] | Potency [5] | activation ([6]; at 70.3 µM (top of the series)) 9.73% | Potency [7] | Potency [9]

C[C@]12C=CC(=O)C=C1CC[C@@H]1[C@@H]2CC[C@@]2(C)[C@H]1CC[C@]2(C)O
inactive: Potency [1] | Potency [2] | Potency [4] | Potency [7] | Potency [8] | Potency [9]
active: Potency [5] 425 nM [inconclusive] | Potency [6] 0.15 µM

C=C(C)[C@H]1CN[C@H](C(=O)O)[C@H]1CC(=O)O
inactive: Potency [1] | Potency [2] | Potency [3] | Potency [4] | Potency [5] | activation ([6]; at 70.3 µM (top of the series)) 2.22% | Potency [7] | Potency [8] | Potency [9]

CC[C@@H](CO)NC(=O)[C@@H]1C=C2c3cccc4c3c(cn4C)C[C@H]2N(C)C1
inactive: Potency [1] | Potency [2] | Potency [4] | Potency [5] | activation ([6]; at 70.3 µM (top of the series)) 13.7% | Potency [7] | Potency [8] | Potency [9]

Cn1c(CCCC(=O)O)nc2cc(N(CCCl)CCCl)ccc21
active: Potency [8] 1.06 µM
inactive: Potency [1] | Potency [2] | Potency [3] | Potency [4] | Potency [5] | activation ([6]; at 70.3 µM (top of the series)) -7.85% | Potency [7] | Potency [9]

CCOP(=O)(CN(CCO)CCO)OCC
inactive: Potency [1] | Potency [2] | Potency [3] | Potency [4] | Potency [5] | activation ([6]; at 70.3 µM (top of the series)) -2.5% | Potency [7] | Potency [8] | Potency [9]

O=C(NC(O)C(Cl)(Cl)Cl)NC(O)C(Cl)(Cl)Cl (centres undefined)
inactive: Potency [1] | Potency [2] | Potency [3] | Potency [4] | Potency [5] | activation ([6]; at 70.3 µM (top of the series)) 4.91% | Potency [7] | Potency [8] | Potency [9]

ClC(Cl)(Cl)Cl
inactive: Potency [1] | Potency [2] | Potency [3] | Potency [4] | Potency [5] | activation ([6]; at 70.3 µM (top of the series)) 2.38% and 2.1% | Potency [7] | Potency [8] | Potency [9]

CNC(=O)Oc1ccccc1C(C)C
inactive: Potency [1] | Potency [2] | Potency [3] | Potency [4] | Potency [5] | activation ([6]; at 70.3 µM (top of the series)) -4.06% | Potency [7] | Potency [8] | Potency [9]

Cc1ccc(Cl)c(O)c1
inactive: Potency [1] | Potency [2] | Potency [3] | Potency [4] | Potency [5] | activation ([6]; at 70.3 µM (top of the series)) 9.43% | Potency [7] | Potency [8] | Potency [9]

CC(C)(C)C(=O)C(Cl)Cl
inactive: Potency [1] | Potency [2] | Potency [4] | Potency [8]

CCCCCCC(=O)CCCCCC/C=C/C[C@@H](O)[C@H](O)[C@@](N)(CO)C(=O)O
inactive: Potency [1] | Potency [2] | Potency [3] | Potency [4] | Potency [5] | activation ([6]; at 70.3 µM (top of the series)) -8.98% and -0.434% | Potency [7] | Potency [8] | Potency [9]

O=P(O)(O)CN(CP(=O)(O)O)CP(=O)(O)O
inactive: Potency [1] | Potency [2] | Potency [3] | Potency [4] | Potency [5] | activation ([6]; at 32.5 µM (top of the series)) 11.2% | Potency [7] | Potency [8] | Potency [9]

CCCCOC(C)=O
inactive: Potency [1] | Potency [2] | Potency [3] | Potency [4] | Potency [5] | activation ([6]; at 95 µM (top of the series)) -9.13% | Potency [7] | Potency [8] | Potency [9]

OP(O)c1ccccc1
inactive: Potency [1] | Potency [2] | Potency [3] | Potency [4] | Potency [5] | activation ([6]; at 95 µM (top of the series)) 6.24% | Potency [7] | Potency [8] | Potency [9]

O=C(Cl)CCl
inactive: Potency [1] | Potency [2] | Potency [3] | Potency [4] | Potency [5] | activation ([6]; at 95 µM (top of the series)) 0.754% | Potency [7] | Potency [8] | Potency [9]

CCCN1CCC[C@@H]2Cc3[nH]ncc3C[C@H]21
inactive: Potency [1] | Potency [2] | Potency [3] | Potency [4] | Potency [5] | activation ([6]; at 70.3 µM (top of the series)) -4.44% | Potency [7] | Potency [8] | Potency [9]

CCCC(C)(COC(N)=O)COC(N)=O
inactive: Potency [1] | Potency [2] | Potency [4] | Potency [8] | Potency [9]

ClCC1CO1 (centres undefined)
inactive: Potency [1] | Potency [2] | Potency [3] | Potency [4] | Potency [5] | activation ([6]; at 70.3 µM (top of the series)) -1.3% and 13.9% | Potency [7] | Potency [8] | Potency [9]

N#CN
inactive: Potency [1] | Potency [2] | Potency [3] | Potency [4] | Potency [5] | activation ([6]; at 70.3 µM (top of the series)) -14.8% | activation ([6]; at 260 µM (top of the series)) -1.65% | Potency [7] | Potency [8] | Potency [9]

CCOC(=O)c1ncn2c1CN(C)C(=O)c1c(I)cccc1-2
inactive: Potency [1] | Potency [2] | Potency [3] | Potency [4] | Potency [5] | activation ([6]; at 70.3 µM (top of the series)) -3.09% | Potency [7] | Potency [8] | Potency [9]

ClC1=C(Cl)C2(Cl)C(CBr)CC1(Cl)C2(Cl)Cl (centres undefined)
inactive: Potency [2] | Potency [3] | Potency [4] | Potency [5] | activation ([6]; at 70.3 µM (top of the series)) -8.81% and -11.5% | Potency [7] | Potency [8] | Potency [9]
active: Potency [1] 26.6 µM and 48.6 µM

O=C(O)CBr
inactive: Potency [1] | Potency [2] | Potency [4] | Potency [8] | Potency [9]

Cc1cccc2sc3nncn3c12
inactive: Potency [1] | Potency [2] | Potency [3] | Potency [4] | Potency [5] | activation ([6]; at 70.3 µM (top of the series)) 13.8% | Potency [7] | Potency [8] | Potency [9]

CCOP(=S)(OCC)Oc1ccc(Cl)cc1Cl
inactive: Potency [1] | Potency [2] | Potency [3] | Potency [4] | Potency [5] | Potency [7] | Potency [8] | Potency [9]

CCOC(=O)Nc1cccc(OC(=O)Nc2ccccc2)c1
inactive: Potency [1] | Potency [2] | Potency [3] | Potency [4] | Potency [5] | Potency [8] | Potency [9]
active: Potency [6] 27.3 µM

CNC(=O)O/N=C(/CSC)C(C)(C)C
inactive: Potency [1] | Potency [3] | Potency [4] | Potency [5] | activation ([6]; at 70.3 µM (top of the series)) -5.87% | Potency [7] | Potency [8] | Potency [9]
active: Potency [2] 61.1 µM

CCCCCCCCSC(=O)Oc1cc(Cl)nnc1-c1ccccc1
inactive: Potency [1] | Potency [2] | Potency [4] | Potency [5] | activation ([6]; at 70.3 µM (top of the series)) 3.18% | Potency [7] | Potency [8] | Potency [9]

BrCCc1ccccc1
inactive: Potency [1] | Potency [2] | Potency [4] | Potency [8] | Potency [9]

c1cncc([C@@H]2CCCCN2)c1
inactive: Potency [1] | Potency [2] | Potency [3] | Potency [4] | Potency [5] | activation ([6]; at 70.3 µM (top of the series)) -1.75% | Potency [7] | Potency [8] | Potency [9]

O=P(O)(O)c1ccccc1
inactive: Potency [1] | Potency [2] | Potency [3] | Potency [4] | Potency [5] | activation ([6]; at 70.3 µM (top of the series)) 0.284% | Potency [7] | Potency [8] | Potency [9]

CCOP(=S)(OCC)SCCl
inactive: Potency [1] | Potency [2] | Potency [3] | Potency [5] | activation ([6]; at 70.3 µM (top of the series)) 9.52% | Potency [7] | Potency [8]

NC1(c2ccccc2)CCCCC1
inactive: Potency [2] | Potency [3] | Potency [4] | Potency [5] | activation ([6]; at 70.3 µM (top of the series)) 0.0889% | Potency [7] | Potency [8] | Potency [9]
active: Potency [1] 42.9 µM

COC(=O)[C@@H](N)CCCN/C(N)=N/[N+](=O)[O-]
inactive: Potency [1] | Potency [2] | Potency [4] | Potency [8] | Potency [9]

Brc1c(Br)c(Br)c(Br)c(Br)c1Br
inactive: activation ([6]; at 8.47 µM (top of the series)) 1.05%
